In PubChem BioAssay (EPA / NIEHS):
Results filed as inconclusive are left out. Calls of active or inactive are those of the source. The calls were made as follows: active = hit-call score of the fitted dose curve at least 0.9, where 1 is the maximum; inconclusive = response in the unintended direction; inactive = score below 0.9.

These compounds were tested against Estrogen receptor (Homo sapiens) (UniProt P03372) (assay: NVS_NR_hER: NovaScreen (NVS) Nuclear Receptor Binding Assay for human Estrogen Receptor (ER) (AID 2283348)).
In short: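 Radiodetection of ligand displacement in a lysate-based, cell-free format using MCF7 extracts, read at 18 hours. Duplicate 25 uM primary testing, then concentration series for actives.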

Estrogen receptor (Homo sapiens), sequence (P03372 whole entry, looked up, the tested form may be a part): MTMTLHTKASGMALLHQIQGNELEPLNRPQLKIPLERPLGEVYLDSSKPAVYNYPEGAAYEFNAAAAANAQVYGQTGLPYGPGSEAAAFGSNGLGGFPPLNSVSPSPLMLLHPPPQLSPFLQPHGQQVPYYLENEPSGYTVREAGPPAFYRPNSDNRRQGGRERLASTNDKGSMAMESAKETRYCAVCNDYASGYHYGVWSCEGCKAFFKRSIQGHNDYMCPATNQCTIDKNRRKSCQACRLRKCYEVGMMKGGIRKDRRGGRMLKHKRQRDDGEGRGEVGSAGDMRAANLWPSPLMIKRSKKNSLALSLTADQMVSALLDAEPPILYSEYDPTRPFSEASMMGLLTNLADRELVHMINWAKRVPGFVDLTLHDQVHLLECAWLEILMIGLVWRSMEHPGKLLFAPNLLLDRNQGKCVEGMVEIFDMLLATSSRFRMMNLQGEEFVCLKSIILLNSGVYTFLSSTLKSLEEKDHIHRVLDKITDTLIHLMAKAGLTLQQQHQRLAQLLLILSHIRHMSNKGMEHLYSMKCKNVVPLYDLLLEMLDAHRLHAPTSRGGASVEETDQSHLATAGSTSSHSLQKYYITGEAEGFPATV

| Compound | outcome | AC50 |
| --- | --- | --- |
| CCOP(=S)(OCC)SCn1nnc2ccccc2c1=O | inactive |  |
| COCCOCCO | inactive |  |
| CCCCN(CC)C(=O)SCCC |  | 3.02 µM (active) |
| [N-]=[N+]=[N-] | inactive |  |
| CC(C)Nc1ccc(Nc2ccccc2)cc1 | inactive |  |

Each compound was assayed against Estrogen receptor (Homo sapiens) (UniProt P03372) (assay: OT_ER_ERaERa_1440: Odyssey Thera (OT) 24-hour HEK293T Protein-Complementation Assay for Estrogen Receptor-alpha/-alpha Homodimer (AID 2283349);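 also: hits raise fluorescence above DMSO for agonists and antagonists alike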).
In short: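 Stably transfected HEK293T; ERα LBD homodimer PCA. 24 h dosing, fluorescence intensity read, gain-of-signal vs DMSO.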

| Compound | outcome |
| --- | --- |
| c1ccc2c(c1)sc1ccccc12 | inactive |
| CCOS(=O)(=O)OCC | inactive |
| Cc1cccc(N)c1 | inactive |
| c1cc2c3c(cccc3c1)CC2 | inactive |
| Nc1ccc2ccccc2c1 | inactive |
| O=[N+]([O-])c1ccc(Cl)c(Cl)c1 | inactive |
| O=C(CBr)OCc1ccccc1 | inactive |
| CCCCC(CC)COP(=O)(Oc1ccccc1)Oc1ccccc1 (stereo unspecified) | inactive |
| CC(Cc1ccc(OCC(=O)O)cc1)NCC(O)c1csc(C(F)(F)F)n1 (stereo unspecified) | inactive |
| CCN(CC)c1ccccc1 | inactive |
| Cc1ccc([N+](=O)[O-])cc1C | inactive |
| COCCOCCO | inactive |
| COC(N)=O | inactive |
| ClC(Cl)c1ccccc1 | inactive |
| O=C(O)C1C(C(=O)O)C2(Cl)C(Cl)=C(Cl)C1(Cl)C2(Cl)Cl (stereo unspecified) | inactive |
| O=c1ssc(Cl)c1Cl | inactive |

| Compound | outcome |
| --- | --- |
| CCCCN(CC)C(=O)SCCC | inactive |
| CCC1(c2ccccc2)C(=O)N=C(O)NC1=O (stereo unspecified) | inactive |
| [N-]=[N+]=[N-] | inactive |
| Cc1ccc(O)cc1C | inactive |
| CCOP(=S)(OCC)SCSCC | inactive |
| CCCCOCCOP(=O)(OCCOCCCC)OCCOCCCC | inactive |
| CCCCC(CC)COC(=O)c1c(Br)c(Br)c(Br)c(Br)c1C(=O)OCC(CC)CCCC (stereo unspecified) | inactive |
| O=S1(=O)OCC2C(CO1)C1(Cl)C(Cl)=C(Cl)C2(Cl)C1(Cl)Cl (stereo unspecified) | inactive |
| CCCCc1ccccc1 | inactive |
| CCOC(=O)c1ccccc1N | inactive |
| Cc1ccc(N)cc1N | inactive |
| CCOC(=O)c1ccccc1C(=O)OCC | inactive |
| CC(C)(C)N(NC(=O)c1ccc(Cl)cc1)C(=O)c1ccccc1 | inactive |
| CCOc1ccc(C(C)(C)COCc2cccc(Oc3ccccc3)c2)cc1 | inactive |
| CN(C)C(=O)Cl | inactive |
